This is part of a sample that, as a whole, favours compounds with a hit. Of some 83,000 tested, about 20% had one in any assay.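 Cell lines were cultured in 96-well plates, exposed to a single compound concentration, and assessed for percent growth 48 hours later.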 Calls of active or inactive are those of the source. The calls were made as follows: active = growth percent below 10; inactive = the rest.
Tests used:
Assay in all cases: NCI-60 one-dose screen, 48 h (100 = growth as untreated, 0 = no growth, -100 = all killed)
[1] = tested on: NCI-H226 lung; details: 10 µM
[2] = tested on: NCI-H322M lung; details: 10 µM
[3] = tested on: HOP-62 NSCLC; details: 10 µM
[4] = tested on: NCI-H460 lung; details: 10 µM
[5] = tested on: A549/ATCC NSCLC; details: 10 µM
[6] = tested on: 786-0 renal; details: 10 µM
[7] = tested on: COLO 205 colon; details: 10 µM
[8] = tested on: DU-145 prostate; details: 10 µM
[9] = tested on: SF-268 CNS; details: 10 µM
[10] = tested on: SF-295 CNS; details: 10 µM
[11] = tested on: SF-539 CNS; details: 10 µM
[12] = tested on: HCT-15 colon; details: 10 µM
[13] = tested on: HT29 colon; details: 10 µM
[14] = tested on: SNB-75 CNS; details: 10 µM
[15] = tested on: SNB-19 CNS; details: 10 µM
[16] = tested on: U251 CNS; details: 10 µM
[17] = tested on: PC-3 prostate; details: 10 µM
[18] = tested on: ACHN renal; details: 10 µM
[19] = tested on: HL-60(TB) leukemia; details: 10 µM unless noted
[20] = tested on: CCRF-CEM leukemia; details: 10 µM

Measured: growth

CC(C)(O)/C=C/C(=O)[C@](C)(O)[C@H]1[C@H](O)C[C@@]2(C)[C@H]3CC=C4[C@@H](C[C@H](O)C(=O)C4(C)C)[C@]3(C)C(=O)C[C@]12C
active: [3] 5.78% | [6] 1.91% | [9] -3.28% | [10] 7.51% | [11] -31.5% | [12] 7.53% | [13] 3.2% | [14] -39.4% | [15] 8.14% | [16] 0.229% | [18] -1.68% | [19] -3.29% | [20] 3.53%
inactive: [1] 12.7% | [2] 32.3% | [4] 15.6% | [5] 10.1% | [7] 34.3% | [8] 14% | [17] 11.4%

CN1C(=O)[C@]23SSC1(C)C(=O)N2[C@H]1Nc2ccccc2C1([C@@]12c4ccccc4N[C@@H]1N1C(=O)C4(C)SS[C@]1(C(=O)N4C)[C@H]2O)[C@@H]3O (some centres undefined)
active: [1] -96.6% | [2] -74.2% | [3] -91% | [4] -87.4% | [5] -86.9% | [6] -99.1% | [7] -88.9% | [8] -94.1% | [9] -86.5% | [10] -80.2% | [11] -91.3% | [12] -45.4% | [13] -66.7% | [14] -85.8% | [15] -99.4% | [16] -97.5% | [17] -79.9% | [18] -98.8% | [19] -19.4% | [20] 1.4%

CC1=C2C(=C[C@@](C)(COC(=O)c3ccc(S(=O)(=O)F)cc3)[C@@H]2O)C(=O)[C@](C)(O)C12CC2
active: [1] -24.4% | [2] -5.82% | [3] -17.7% | [4] -33.3% | [5] -11% | [6] -37.7% | [7] -58.5% | [8] -20.4% | [9] -12% | [10] -5.19% | [11] -67.8% | [12] -20.2% | [13] -17.9% | [14] -51.6% | [15] 3.51% | [16] 1.04% | [17] -3.96% | [18] 0.0222% | [20] 9.59%
